Bioassay records: PubChem, The Scripps Research Institute Molecular Screening Center
In the library only some 0.9% were active in any assay of this set; here they are far more common.
SRC1 TRFRET art: counter-screen for PPARgamma SRC-1 recruitment agonists: TR-FRET artefact | TR-FRET detection artefact counter-screen, emission ratio; active compounds read high | TR-FRET ratio at 8 µM | hit rate 0.34% among 99,000 | AID 1051; in the data active means TR-FRET ratio above about 2300
PPARg SRC1 recr: PPARgamma-driven SRC-1 recruitment agonism. AID 631. P37231. hit rate 0.41% among 200,000. activation, % at 8 µM. PPARgamma-SRC-1 coactivator recruitment biochemical assay; in the data active means activation above about 19%;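 further: 0% = DMSO and 100% = reference agonist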
PPARg SRC-2 ag: PPARgamma-driven SRC-2 recruitment agonism; activation, % at 8 µM; PPARgamma LBD-SRC-2 recruitment, biochemical; hit rate 0.34% among 200,000; P37231;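 further: 0% = vehicle and 100% = reference agonist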
PPARg SRC3 recr: PPARgamma-driven SRC-3 recruitment agonism. P37231. hit rate 0.26% among 200,000. biochemical PPARgamma/SRC-3 coactivator recruitment assay. activation, % at 8 µM; in the data active means activation above about 23%;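 further: 0% = DMSO and 100% = reference agonist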
TR-FRET SRC-2 ct: counter-screen for PPARgamma SRC-2 recruitment agonists: TR-FRET artefact; active compounds read high; TR-FRET ratio at 8 µM; hit rate 0.4% among 200,000; in the data active means TR-FRET ratio above about 2000
SRC3 TRFRET art: flags TR-FRET format artefacts in PPARgamma SRC-3 recruitment agonist screen; TR-FRET artefact counter-screen, PPARgamma/SRC-3 format; active compounds read high; TR-FRET ratio at 8 µM; hit rate 0.39% among 99,000; AID 1048; in the data active means TR-FRET ratio above about 2000
PPARg SRC2 conf: confirmation of agonists of SRC-2 recruitment by human PPARgamma; biochemical SRC-2 recruitment by PPARgamma; activation, % at 8 µM; shares compounds with PPARg SRC3 recr; hit rate 52% among 790;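 further: 0% = vehicle alone and 100% = reference agonist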
PPARg SRC1 ag: confirmation of agonists of SRC-1 recruitment by human PPARgamma | PPARgamma–SRC-1 coactivator recruitment biochemical assay | shares compounds with PPARg SRC3 recr | AID 1300 | hit rate 43% among 790 | activation, % at 8 µM; in the data active means activation above about 20%;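 further: 0% = vehicle wells and 100% = reference agonist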
PPARg SRC3 ag: human PPARgamma SRC-3 recruitment agonism, confirmation; hit rate 29% among 790; AID 1301; shares compounds with PPARg SRC3 recr; activation, % at 8 µM; biochemical PPARgamma-SRC-3 coactivator recruitment, agonist mode; in the data active means activation above about 24%;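 further: 0% = vehicle wells and 100% = reference agonist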
The depositor's hits bear a star; . = no result shown. Unless noted, no stated cut-off is given here; in the data, active means activation above about 22%; inactive means the rest.

SMILES	SRC1 TRFRET art	PPARg SRC1 recr	PPARg SRC-2 ag	PPARg SRC3 recr	TR-FRET SRC-2 ct	SRC3 TRFRET art	PPARg SRC2 conf	PPARg SRC1 ag	PPARg SRC3 ag
COc1ccc(C(NC(=O)C(C)C)c2c(O)ccc3ccccc23)cc1OC (stereo unspecified)	1911	-2	7	0	1799	1590	.	.	.
CCn1c(=O)cc(SCC(=O)NCc2ccccn2)c2ccccc21	.	20*	26*	18	1908	.	27*	17	18
CCc1cc2ccc(C)cc2nc1SCC(=O)Nc1cc(C)on1	1621	-2	-2	1	1591	1470	.	.	.
CN(C)c1ccc(-c2nn3c(-c4ccc(Cl)cc4Cl)nnc3s2)cc1	1837	3	5	-3	1484	1563	.	.	.
O=C(Sc1nnnn1C1CCCCC1)c1cccs1	.	7	4	11	1683	.	.	.	.
Cc1ccc(-n2c(-c3ccccc3)n[nH]c2=S)cc1	.	20*	35*	27*	2299*	.	35*	28*	26*
Cc1cc2cc(CNS(=O)(=O)c3ccc4ccccc4c3)ccc2n1C	.	18	21	38*	3303*	.	104*	79*	65*
CCCCCCCC(=O)N/N=C/c1cccnc1	.	20*	6	9	1642	.	5	3	6
Cc1ccsc1/C=C1\SC(N)=NC1=O	.	6	11	6	1449	.	.	.	.
O=c1c2c3c(sc2ncn1/N=C/c1ccc([N+](=O)[O-])o1)CCCC3	.	8	-6	-4	1512	.	.	.	.
O=C(Cc1ccccc1)Nn1c(O)c(/C=C2\C=Nc3ccccc32)sc1=S	2099	14	24*	14	1652	1630	7	7	8
Cc1ccc(N=Cc2sc(O)c3ccccc23)cc1	.	25*	29*	19	1560	.	-4	-3	-1
Cc1nn(C)c(C)c1NC(=O)CSc1nc(-c2ccccc2Cl)nc2c1cnn2-c1ccccc1	.	19*	-2	14	1882	.	4	-2	-2
O=C(Nc1ccncc1)c1cn(-c2ccccc2)nc1-c1cccs1	.	2	3	-4	1391	.	.	.	.
O=C(Nc1ccccc1F)c1ccc(-n2cncn2)nc1	.	1	23*	10	1617	.	6	5	3
CC(C)C(OC(=O)c1cc2occc2n1C)C(=O)NCc1ccc2c(c1)OCO2 (stereo unspecified)	1700	33*	13	31*	1600	1951	11	21*	20
Cc1ccc(C(=O)C2=C(O)C(=O)N(CCCn3ccnc3)C2c2ccc(OC(C)C)cc2)o1 (stereo unspecified)	.	14	28*	26*	2124*	.	10	6	7
Cc1nc2scc(-c3ccccc3)c2c(=O)n1N=C1C=CC(=O)C=C1	1523	39*	26*	35*	1437	1556	39*	38*	31*
Cc1ccccc1-n1c(C)cc(/C=N/NC(=O)c2ccncc2)c1C	.	-4	-6	-6	1379	.	.	.	.
COc1ccc(NC(=O)c2cc3c(-c4ccc(OC)c(OC)c4)nn(C)c3s2)cc1OC	.	6	6	0	1579	.	.	.	.
Cc1nnc(SCC(=O)Nc2ccc(S(=O)(=O)N3CCCC3)cc2)n1N	.	6	5	0	1640	.	.	.	.
COc1ccccc1C(=O)Nc1nnc(C)s1	.	-3	-4	0	1308	.	.	.	.
O=c1oc(-c2ccco2)nc2c1cnn2-c1ccccc1	.	20*	14	3	1579	.	7	16	23
Cc1cc(-c2ccc(Br)s2)nc(-n2cccc2)n1	2540*	26*	25*	24*	2162*	2617*	42*	29*	26*
Cc1ccc(CSc2nc3ncccc3[nH]2)cc1	.	11	25*	16	1846	.	18	16	10
SMILES	SRC1 TRFRET art	PPARg SRC1 recr	PPARg SRC-2 ag	PPARg SRC3 recr	TR-FRET SRC-2 ct	SRC3 TRFRET art	PPARg SRC2 conf	PPARg SRC1 ag	PPARg SRC3 ag
CCC(C)n1c(SCC(=O)Nc2cc(C)on2)nc2ccccc2c1=O (stereo unspecified)	.	4	1	-4	1498	.	.	.	.
O=c1c2ccccc2[nH]c(=S)n1Cc1cccs1	2235	14	7	9	1718	1463	.	.	.
CCCC(C)NC(=O)c1ccc(OCc2ccc(Cl)cc2)c(OC)c1 (stereo unspecified)	2154	62*	23*	57*	1657	1723	31*	56*	48*
Cc1ccc(/C=C/C(=O)Nc2ccc(N(C)C)cc2)o1	2095	25*	25*	15	1841	1522	9	6	3
CC(=O)Sc1nc(-c2ccccc2)[nH]c1S(=O)(=O)c1ccc(C)cc1	1927	22*	11	37*	1637	1554	11	21*	18
O=C(Nc1cccc(NC(=O)c2ccc(Br)o2)n1)c1ccc(Br)o1	.	19*	14	12	1847	.	6	3	2
O=C(O)C1CC=CCC1C(=O)Nc1cccc(Cl)c1Cl (stereo unspecified)	.	-1	-9	-6	1467	.	.	.	.
COc1ccc(/C=c2\s/c(=C(/C#N)C(=O)NCc3ccco3)n(-c3ccccc3)c2=O)cc1	1726	-6	-5	-1	1506	1411	.	.	.
CCOc1ccc(/C(O)=C2\C(=O)C(=O)N(c3cc(C)on3)C2c2ccccc2OC)cc1 (stereo unspecified)	.	27*	34*	42*	2300*	.	36*	31*	22
COc1ccc(N2C(=O)CC(Nc3ccc(C(=O)O)cc3)C2=O)cc1OC (stereo unspecified)	2011	5	9	5	1699	1527	.	.	.
COCCCN1C(=O)C(O)=C(C(=O)c2ccco2)C1c1ccc(Br)cc1 (stereo unspecified)	.	14	22	22	1860	.	.	.	.
Cc1ccnc(NS(=O)(=O)c2ccc(NC(=O)c3cc(-c4ccccc4)nc4ccccc34)cc2)n1	1937	2	12	3	1552	1716	.	.	.
CN(C)S(=O)(=O)c1ccc(C(=O)Nc2nc(-c3cccs3)cs2)cc1	.	-5	-3	-1	1736	.	.	.	.
Cc1ccc2nc(N3CCN(S(=O)(=O)c4ccc5c(c4)OCCO5)CC3)c(C#N)cc2c1	.	31*	22*	45*	3423*	.	14	8	6
COc1ccc(-c2cc(=O)c3c(OC)c(OC)c(OC)c(OC)c3o2)cc1OC	2007	5	-3	9	1392	1488	.	.	.
C=CCn1c(-c2csc(-c3ccc(Cl)cc3)n2)n[nH]c1=S	.	7	10	13	1851	.	.	.	.
CCOc1ccc(S(=O)(=O)N(C)c2ccc(OCC(=O)Nc3nc(-c4cc(OC)ccc4OC)cs3)cc2)cc1	2860*	25*	26*	18	2453*	2621*	32*	26*	21
[O-][N+]1=c2ccc(Nc3ccccc3)cc2=NC12CCCCC2	.	24*	16	28*	1710	.	22*	13	10
COc1ccc(C2=NN(C(=O)CSc3ncccn3)C(c3ccc(OC)cc3)C2)cc1 (stereo unspecified)	2104	8	5	-1	1601	1648	.	.	.
COc1ccc(/C(N)=N/OC(=O)CN(C)S(=O)(=O)c2ccccc2)cc1	1709	0	6	5	1684	1502	.	.	.
